# According to PubChem BioAssay AID588342 (National Center for Advancing Translational Sciences (NCATS), 2011):
# In all, about 360,000 compounds went through this assay and about 25,000 (6.9%) were called active. Roughly 9% stayed inconclusive and do not appear here. Calls come from the whole dose curve; as a rule, active = well fitted inhibition curve with a large enough effect; inconclusive = small, poorly fitted or top-dose-only effect; inactive = flat fitted curve, though single readings scatter. What follows is part of a selection rich in actives, with near analogues and random picks from the rest. Entries that show only a call come without a potency.
# Target: Luciferin 4-monooxygenase (Photinus pyralis) (UniProt P08659)
# Test: qHTS profiling assay for firefly luciferase inhibitor/activator using purifed enzyme and Km concentrations of substrates (counterscreen for miR-21 project); note: nearly all actives have a fitted effect of over 55% in size
# Conditions: purified FLuc, luminescence inhibition; series mostly up to 57.5 µM
# Procedure, shortened: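 Biochemical qHTS of compounds, final roughly 60 µM downward over six points, against 10 nM purified firefly luciferase using Km concentrations of substrates (10 uM D-luciferin, 10 uM ATP) in Tris acetate pH 7.5 buffer; luminescence output.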
# Potency is the fitted concentration of half-maximal effect.
# Sequence of Luciferin 4-monooxygenase (Photinus pyralis) (P08659 whole entry, looked up): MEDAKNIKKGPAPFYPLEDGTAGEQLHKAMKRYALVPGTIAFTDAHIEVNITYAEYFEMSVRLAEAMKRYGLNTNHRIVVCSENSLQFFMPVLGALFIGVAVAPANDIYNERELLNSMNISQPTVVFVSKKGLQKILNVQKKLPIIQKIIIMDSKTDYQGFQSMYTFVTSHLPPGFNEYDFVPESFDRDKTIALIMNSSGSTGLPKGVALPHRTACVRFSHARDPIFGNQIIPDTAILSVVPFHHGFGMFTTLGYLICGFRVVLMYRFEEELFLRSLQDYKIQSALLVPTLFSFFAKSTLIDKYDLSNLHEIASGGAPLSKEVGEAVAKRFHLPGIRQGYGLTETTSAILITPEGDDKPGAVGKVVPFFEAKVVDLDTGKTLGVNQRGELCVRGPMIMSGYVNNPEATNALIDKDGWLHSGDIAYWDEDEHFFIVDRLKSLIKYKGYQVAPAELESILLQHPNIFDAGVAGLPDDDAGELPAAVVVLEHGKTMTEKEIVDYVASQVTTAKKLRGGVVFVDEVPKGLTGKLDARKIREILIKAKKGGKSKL
row,Structure (SMILES),Potency
1,CN(C)CCn1c(=S)[nH]c2ccc(Cl)cc2c1=O,inactive
2,C=CC(=O)OCCOCCOCCOCCOC(=O)C=C,inactive
3,CCOc1ccc(N=C2NC(=O)S/C2=C\c2ccc(O)cc2)cc1,inactive
4,COc1ccc(OC)c2sc(N3CCN(C(=O)C4COc5ccccc5O4)CC3)nc12 (stereo not drawn),inactive
5,Cc1c(CNC2CCCCC2)c(C(=O)O)c(C)n1Cc1cccc(Cl)c1,inactive
6,CCc1ccc(-c2cc(C(=O)NCc3ccco3)c3ccccc3n2)s1,5.36 µM (active)
7,COc1ccc(-c2nnc3n2CCCCC3)cc1,inactive
8,COc1ccc(CNC(=O)C2=Cc3cccc(OC)c3OC2)cc1OC,inactive
9,COC(=O)c1ccc(Sc2ccc(F)cc2)c(N)c1,21.3 µM (active)
10,O=C1/C(=C/c2coc3ccc(O)cc3c2=O)SC(=S)N1c1ccccc1,inactive
11,Cc1ccc(S(=O)(=O)NCCc2nnc3ccc(SCc4cccnc4)nn23)cc1,inactive
12,CC(C)c1ccc(/C=C2\NC(=O)NC2=O)cc1,21.3 µM (active)
13,C=Cc1ccc(Cn2c(C(=O)OC)cc3sc(C)cc32)cc1,inactive
14,O=C(COC(=O)Cn1[nH]c(=O)c2ccccc2c1=O)Nc1ncc(Cl)cc1Cl,inactive
15,CCN(C(=O)COC(=O)c1c(C)nn(-c2ccccc2)c1Cl)c1c(N)n(Cc2ccccc2)c(=O)[nH]c1=O,inactive
16,Cc1ccc(S(=O)(=O)NCCC(=O)Nc2ccc(C)c(Cl)c2)cc1C,inactive
17,COc1ccc(CNC(=O)c2cc3c(s2)-c2ccccc2OC3)cc1,inactive
18,CCOc1ccccc1NC(=O)C1=C(C)Nc2ncnn2C1c1ccc(NC(C)=O)cc1 (stereo not drawn),inactive
19,COc1ccc(-c2nc3ccc(C(=O)NCc4ccc(C)cc4)cc3nc2-c2ccc(OC)cc2)cc1,inactive
20,Fc1cccc(Cl)c1CSc1ccc(-c2ccco2)nn1,13.5 µM (active)
21,CN1CCN(Cc2c(C(=O)N3CCc4ccccc4C3)nc3ccc(Cl)cn23)CC1,inactive
22,COc1ccc(N=C(C)c2sc3ccccc3c2O)cc1,0.601 µM (active)

row,Structure (SMILES),Potency
1,Nc1c(NCCc2ccccc2)c2ccccc2oc1=O,inactive
2,O=C(/C=C/c1ccccc1)Nc1nnc(SCC(=O)c2ccc3ccccc3c2)s1,inactive
3,COc1cc(C(=O)OCC(=O)NC(C)CCc2ccccc2)cc(OC)c1OC (stereo not drawn),inactive
4,CCOc1ccccc1NC(=O)Cn1nnc(C(=O)Nc2ccc(C)c(C)c2)c1N,inactive
5,CN(CC(=O)Nc1cccc(C(F)(F)F)c1)S(=O)(=O)c1cccs1,inactive
6,Cc1ccc(-n2ncc3c(=O)n(Cc4cccc(C(F)(F)F)c4)cnc32)cc1C,inactive
7,Cc1cccc(C(CC(=O)NCC2(c3ccccc3)CCCC2)c2ccccc2)c1O (stereo not drawn),inactive
8,CCOc1ccc(CNC(=O)Cn2cc3c(n2)-c2c(oc(C(=O)N4CCCC4)c2C)CC3)cc1,inactive
9,O=C(Nc1ccc(-c2ccc3nncn3n2)cc1)C1CCCCC1,26.9 µM (active)
10,O=C(NCc1ccco1)c1cccn2c(=O)c3c4c(sc3nc12)CCCC4,inactive
11,CC(C)Cn1c(C2CC(=O)N(c3ccccc3Cl)C2)nc2ccccc21 (stereo not drawn),inactive
12,Cc1cc([N+](=O)[O-])c(-c2ccc(/C=N/n3cnnc3)o2)cc1Cl,inactive
13,Cc1cc(C)cc(OC(C)C(=O)Nc2nc3c(s2)CCCC3)c1 (stereo not drawn),inactive
14,O=C(O[C@H]1[C@H](Cc2ccccc2)NS(=O)(=O)[C@H]2C[C@@H]3C=C[C@]12O3)c1ccc([N+](=O)[O-])cc1,inactive
15,COc1cc(C(=O)NCCS(=O)(=O)N2CCN(c3ccccc3)CC2)cc(OC)c1OC,inactive
16,COc1ccc(CCNc2nc3c(-c4cccc(F)c4)nnn3c3ccccc23)cc1OC,inactive
17,c1cc(-c2nn[nH]n2)ccc1CN1CCCCC1,inactive
18,COc1ccccc1-c1cc2nc(C)c(CCC(=O)O)c(C)n2n1,15.1 µM (active)
19,COc1ccc(C(=O)NC(Cc2ccc(OC(=O)c3ccc(OC)cc3)cc2)C(=O)O)cc1 (stereo not drawn),12 µM (active)
20,Cc1ccc(-c2nnc(SCc3ccccc3C)o2)cc1,10.7 µM (active)
21,CC(C(=O)O)n1cnc2sc3c(c2c1=O)CCCC3 (stereo not drawn),inactive
22,CCCN(CC1CC1)C(=S)NC(=O)c1ccccc1Br,inactive

row,Structure (SMILES),Potency
1,Cn1c2cc(B(O)O)sc2c2cnn(Cc3ccccc3F)c(=O)c21,inactive
2,COc1ccc(C)cc1NC(=S)N1CCOCC1,inactive
3,CC(=O)c1c(C)[nH]c(C(=O)OCC(=O)Nc2c(C)cccc2C)c1C,inactive
4,COc1ccc(-n2c(=O)c3ccccc3n(Cc3ccccc3Cl)c2=O)cc1,inactive
5,Cc1cc(Cl)ccc1OCc1nc(-c2ccncc2)no1,10.7 µM (active)
6,CCOC(=O)N1CCc2c(sc3c2c(=O)n(Cc2ccccc2)c(=O)n3CC(=O)Nc2cccc(C)c2)C1,inactive
7,O=C(CN1CCN(C2CCS(=O)(=O)C2)CC1)N1N=C(c2ccc(Cl)cc2)CC1c1ccco1 (stereo not drawn),inactive
8,Cc1nc(N2CCOCC2)nc2c1CCCC2,inactive
9,CN(C)c1nc(N)nc(Cn2nnc(-c3ccc(C(F)(F)F)cc3)n2)n1,inactive
10,CCc1ccc(NC(=O)c2cnc3c(-c4ccccc4)c(C)nn3c2C)cc1,inactive
11,O=C(NCCOc1ccccc1)c1ccccc1,4.78 µM (active)
12,COc1ccc(S(=O)(=O)Nc2cc(C)on2)cc1NC(C)=O,inactive
13,O=c1c2c(ncn1Cc1ccccc1)nc1n2CCC1,inactive
14,COc1cc(NS(=O)(=O)c2cccs2)cc(OC)c1,inactive
15,Cc1ccsc1C(=O)OCC(=O)c1cc2ccccc2o1,5.36 µM (active)
16,O=C(CCN1C(=O)c2ccncc2C1=O)Nc1ccc2c(c1)OCCO2,inactive
17,Cc1ccc(NC2=C(c3ccc(C(F)(F)F)cc3)C(=O)c3ccccc32)cc1F,inactive
18,COc1ccccc1-c1sc2ccccc2c1-c1ccc(Br)nc1,inactive
19,CCOc1cc(C(=O)Nc2nnc3n2CCS3)cc(OCC)c1OCC,inactive
20,COc1ccc(S(=O)(=O)NCCSc2nnnn2-c2ccccc2)cc1,inactive
21,COc1ccc(NC(=O)c2ccco2)cc1NC(=O)c1ccc(C#N)cc1F,inactive
22,Cc1noc(C)c1CCC(=O)N1CCCC(CO)(Cc2ccccc2)C1 (stereo not drawn),19 µM (active)

row,Structure (SMILES),Potency
1,CCOc1ccc(C(=O)CCC(=O)Nc2ccncc2)cc1,inactive
2,C=C(C)C(=O)Nc1cccc(C(C)=O)c1,inactive
3,Cc1ccccc1CN1CCC(CNC(=O)c2cc3ccc4cccnc4c3[nH]2)CC1,inactive
4,O=C(O)c1ccc2c3c(cccc13)C(=O)N(OS(=O)(=O)c1ccccc1)C2=O,26.9 µM (active)
5,CN(C)c1ccc(/C=N/NC(=O)C(O)c2ccc(Br)cc2)cc1 (stereo not drawn),inactive
6,CCCC(=O)Nc1cc(C(=O)NCc2ccc(OC)cc2)ccc1S(=O)(=O)c1ccc(Cl)cc1,inactive
7,C[C@@H]1NC(=O)[C@@]2(C)[C@@H](c3ccccc3)[C@H]3COc4ccccc4[C@@H]3N2C1=O,inactive
8,COc1ccc(CNC(=O)c2cc3c(=O)[nH]c4ccc(C)cc4c3s2)c(OC)c1,inactive
9,CCCN1Cc2cccc(C(=O)Nc3ccc(S(=O)(=O)N4CCCCCC4)cc3)c2C1=O,inactive
10,COc1ccc(CCNC(=O)c2ccc(CSCc3ccc(C)cc3)o2)cc1OC,inactive
11,Cc1ccc(Nc2nc(N)nc(CSc3nnc(C)s3)n2)cc1,10.7 µM (active)
12,O=C(CSc1cccc[n+]1[O-])c1ccc(Cl)cc1,inactive
13,COc1ccc(CC(=O)Nc2ccc(-c3nc4ccccc4s3)c(C)c2)cc1,inactive
14,O=S(=O)(O)Oc1c[nH]c2ccccc12,12 µM (active)
15,Cc1ccccc1Nc1nc(N)nc(CSc2nnc3ccccn23)n1,inactive
16,COc1ccc(-c2cn3c(n2)sc2cc(C(=O)Nc4ccc(F)cc4)ccc23)cc1,inactive
17,Cc1ccc2nc(-c3ccccc3)cc(C(=O)O)c2c1,12 µM (active)
18,COc1ccc(CCNC(=O)c2cn(C)c3ccc(S(=O)(=O)N(C)C4CCCCC4)cc3c2=O)cc1OC,inactive
19,Cc1cc(C)nc(NS(=O)(=O)c2ccc(NC(=O)c3cc(=O)c4ccc(C)c(C)c4o3)cc2)n1,inactive
20,Cc1ccc(C)c(Cn2c(C(=O)O)c(CNCc3cccs3)c3ccccc32)c1,inactive
21,Cc1[nH]c2ccccc2c1/C=N\NC(=O)Cn1nnc(-c2ccccc2)n1,inactive
22,N/C(=N\OC(=O)c1ccc([N+](=O)[O-])cc1)c1ccccn1,0.601 µM (active)

row,Structure (SMILES),Potency
1,CCOC(=O)c1ccc(N2C(=O)c3n[nH]c(-c4ccco4)c3C2c2ccc(O)cc2)cc1 (stereo not drawn),inactive
2,COc1ccc(N2C(=O)CSC23C(=O)N(Cc2cccc(F)c2)c2ccccc23)cc1Cl (stereo not drawn),inactive
3,CCN(CC)C(=O)CSc1nc2ccccc2n1CC(=O)N1CCN(c2ccccc2OC)CC1,inactive
4,CSc1ccccc1OCc1cc(C(=O)N2C[C@H]3CC[C@H]2C3)no1,10.7 µM (active)
5,O=C1C2C3C=CC(C3)C2C(=O)N1c1ccc(S(=O)(=O)Nc2nccs2)cc1 (stereo not drawn),inactive
6,CCCNC(=O)C1CCN(c2nc3ccc(C)cc3[nH]2)CC1,inactive
7,Cc1ccc(Cl)cc1NC(=O)NC1COc2ccccc2C1 (stereo not drawn),inactive
8,CC1CCCN(CC(O)COc2ccc3c(c2)OCO3)C1 (stereo not drawn),inactive
9,Cc1cc(C)c(NC(=O)CN2C(=O)c3cccnc3Oc3ccc(Cl)cc32)c(C)c1,inactive
10,COc1cc(NC(=O)Cn2nc(-c3ccc(C)c(C)c3)ccc2=O)cc(OC)c1,inactive
11,Cc1cc2ccccc2n1CCNC(=O)c1ccc(F)cc1,inactive
12,CCOc1ccccc1NC(=O)Cn1ncc2ccc([N+](=O)[O-])cc21,inactive
13,CCCCN(CC)CCCNC(=O)Cn1ncc2c([nH]c3ccc(C)cc32)c1=O,inactive
14,Cc1cccn2c(=O)c3cc(C(=O)NC(C)c4ccccc4)c(=N)n(CCCO)c3nc12 (stereo not drawn),inactive
15,CC1CN(C(=O)N2CCC(C(=O)NCc3cccs3)CC2)c2ccccc2O1 (stereo not drawn),1.9 µM (active)
16,COc1ccc(C(=O)NC(=S)NC2CCCCC2)cc1,15.1 µM (active)
17,COc1ccc(CCNC(=O)c2cnc3sc(N4CCCCCC4)nn3c2=O)cc1OC,inactive
18,Cc1ccc(C(C[N+](=O)[O-])c2c(C)cc3ccccn23)cc1 (stereo not drawn),inactive
19,CC(NC(=S)Nc1ccc(OC(F)F)cc1)c1ccc(F)cc1 (stereo not drawn),inactive
20,CCOc1cccc(/C=C/c2ccc3ccccc3n2)c1OC(C)=O,7.57 µM (active)
